Laboratory results taken from PubChem BioAssay (NCI).
Compounds without any hit were thinned out: in the full panel of roughly 83,000, 20% have a hit.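 Note: values are percent growth. 100 is the growth of untreated cells, values between 100 and 0 indicate rising inhibition; between -100 and 0 indicates cell death.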 A number with no mark means an inactive call. Active and inactive are the calls of the source. Rule for the calls: active = growth percent below 10; inactive = the rest.

Tested on: SK-OV-3 ovarian
Assay: NCI-60 one-dose screen, 48 h (100 = growth as untreated, 0 = no growth, -100 = all killed)
Details: 10 µM

SMILES	growth
COc1cccc2nc(Nc3cccc(NC(=O)c4ccc(CN5CCCN(C)CC5)c(C(F)(F)F)c4)c3)ccc12	-72.8% (active)
COc1cc(C2CC(c3ccc(C)cc3)=Nc3c(N)nc(N)nc3N2)ccc1Oc1nc(Nc2ccc(F)cc2)nc(N(C)C)n1 (stereo not drawn)	100%
CC(=O)Nc1ccc(-c2cn(-c3cccc(C(=O)Nc4ccc(Cl)c(C(F)(F)F)c4)c3)nn2)cn1	-3.46% (active)
Cc1cc(C(F)(F)F)ccc1C(=O)Nc1sc2c(c1C#N)CCC(=O)C2	-18.9% (active)
COc1ccc(OC)c(/C=N/NC(=O)c2ccc3nc(-c4ccc(Cl)cc4)[nH]c3c2)c1	84.9%
CC1=N/C(=C\c2ccc(N(C)C)cc2)C(=O)N1CCc1ccc(S(N)(=O)=O)cc1	95.3%
Cc1ccc(-c2cc(C(=O)N=Nc3c(O)[nH]c4ccc(Br)cc34)c3ccccc3n2)cc1	107%
COc1ccccc1C(=O)NNC(=O)CSc1nc2c(c(=O)[nH]1)CCCC2	94.1%
C=C1CCC2C3(C)COC(c4cccc(F)c4)OC3CCC2(C)C1CC(O)C1=CCOC1=O (stereo not drawn)	108%
C=C1CCC2C3(C)COC(c4c(F)cccc4F)OC3CCC2(C)C1C/C=C1/C(=O)OCC1O (stereo not drawn)	54.7%
Nc1nnc(-c2c[nH]c3ccc(F)cc23)c(-c2c[nH]c3ncccc23)n1	92%
CC(=O)NS(=O)(=O)c1ccc(NC(=O)CSC2=NC(c3ccccc3)C(C(C)=O)=C(C)N2)cc1 (stereo not drawn)	100%
COC1=C[C@@]23CCC(=O)N2CCc2cc4c(cc2[C@H]3[C@H]1OC(=O)C(C)(C)O)OCO4	120%
Nc1nc(-c2ccccc2)cs1	82.5%
COC(=O)c1c(C(=O)OC)c2n(c1C)[C@@H]([C@@H](C)[C@H]1CC[C@H]3[C@@H]4CCC5=CC(=O)CC[C@]5(C)[C@H]4CC[C@]13C)SC2	48.7%
C/C(=N\NC(N)=S)c1ccc(Nc2nc(SC(C)C)nc(-c3ccccc3)c2C#N)cc1	90%
COc1ccc(-c2cc(-c3cc(C(=O)c4ccc(Br)cc4)n4ccc(C)cc34)nc(N)c2C#N)cc1	105%
CC(=O)Nc1ccc(-n2cnc3cc(-c4ccc(NS(C)(=O)=O)cc4)ccc32)cc1	87.9%
O=c1cc(-c2ccccc2)oc2cc(OCCCCNCc3ccccc3)cc(O)c12	61.1%
C/C(=N\N=C\c1ccc(Cl)c([N+](=O)[O-])c1)c1ccc2c(c1)Nc1ccccc1S2	94.8%
N#Cc1c(-c2ccc(Cl)cc2)cc(-c2ccccc2)nc1OCc1ccccc1	83.1%
COc1cccc(/C=N/NC(=O)c2ccc3nc(-c4ccc(Cl)cc4)[nH]c3c2)c1O	-84.6% (active)
COc1ccc(/C(CSc2nnc(-c3c[nH]c4ccccc34)n2-c2ccccc2)=N/O)cc1	52.1%

Tested on: IGROV1 ovarian
Assay: as above
Details: 10 µM

SMILES	growth
CCCn1c(O)c(N=Nc2nc(-c3cc4ccccc4oc3=O)cs2)c2cc(Br)ccc21	106%
COc1cc2oc(-c3cccc(C(=O)Nc4ccc(Cl)cc4)c3)cc(=O)c2c(OCCNC(=O)CNC(=O)OC(C)(C)C)c1OC	50.9%
O=C(Cc1ccc2c(c1)CN(C1CCC(=O)NC1=O)C2=O)NCc1cccc2ccccc12 (stereo not drawn)	-13.5% (active)
CCOC(=O)CNC(=O)CN(Cc1ccccc1)C(=O)[C@@]1(C)CCC[C@]2(C)[C@H]3C[C@H]4C(C(C)C)=C[C@]3(CC[C@H]21)[C@@H]1C(=O)OC(=O)[C@@H]14	41.8%
O=C(NCCCCCCCCCC[P+](c1ccccc1)(c1ccccc1)c1ccccc1)c1ccc(-n2nc(-c3ccccc3O)nc2-c2ccccc2O)cc1	-75.7% (active)
COc1ccc2[nH]c(=O)c(CSc3ccc(Nc4nccc(-c5ccc(Cl)cc5)n4)cc3)cc2c1	105%
CCOC(=O)C1=C(N)N(c2ccccc2)C2=C(C(=O)CC(C)(C)C2)C1c1ccccc1OC (stereo not drawn)	96.9%
COc1cccc2nc(Nc3cccc(NC(=O)c4ccc(CN5CCCN(C)CC5)c(C(F)(F)F)c4)c3)ccc12	-85.2% (active)
Cc1cc(C(F)(F)F)ccc1C(=O)Nc1sc2c(c1C#N)CCC(=O)C2	-5.43% (active)
CC1=N/C(=C\c2ccc(N(C)C)cc2)C(=O)N1CCc1ccc(S(N)(=O)=O)cc1	103%
C=C1CCC2C3(C)COC(c4cccc(F)c4)OC3CCC2(C)C1CC(O)C1=CCOC1=O (stereo not drawn)	61.1%
C=C1CCC2C3(C)COC(c4c(F)cccc4F)OC3CCC2(C)C1C/C=C1/C(=O)OCC1O (stereo not drawn)	-26.7% (active)
Nc1nnc(-c2c[nH]c3ccc(F)cc23)c(-c2c[nH]c3ncccc23)n1	33.5%
COC1=C[C@@]23CCC(=O)N2CCc2cc4c(cc2[C@H]3[C@H]1OC(=O)C(C)(C)O)OCO4	103%
COC(=O)c1c(C(=O)OC)c2n(c1C)[C@@H]([C@@H](C)[C@H]1CC[C@H]3[C@@H]4CCC5=CC(=O)CC[C@]5(C)[C@H]4CC[C@]13C)SC2	75.9%
C/C(=N\NC(N)=S)c1ccc(Nc2nc(SC(C)C)nc(-c3ccccc3)c2C#N)cc1	81.3%
COc1ccc(-c2cc(-c3cc(C(=O)c4ccc(Br)cc4)n4ccc(C)cc34)nc(N)c2C#N)cc1	90%
CC(=O)Nc1ccc(-n2cnc3cc(-c4ccc(NS(C)(=O)=O)cc4)ccc32)cc1	36.4%
O=c1cc(-c2ccccc2)oc2cc(OCCCCNCc3ccccc3)cc(O)c12	63.8%
COc1ccc(/C(CSc2nnc(-c3c[nH]c4ccccc34)n2-c2ccccc2)=N/O)cc1	43.1%
